Measured values from paper PMC7862700, “An all-to-all approach to the identification of sequence-specific readers for epigenetic DNA modifications on cytosine”.

Tests used:
Assay in all cases: DAPPL (digital affinity profiling via proximity ligation, sequencing); 10 mM Tris-HCl pH 7.5, 50 mM NaCl, 1 mM DTT, 4% glycerol, room temperature, 30 min; GST-TFs on glutathione beads, 16-mer random dsDNA library, 0.1% formaldehyde crosslink after washing; high values mean tight binding
Details in all cases: protein: recombinant; tags: N-terminal GST; dsDNA, one strand shown
[1] = biological target: T1, FLI1 (Homo sapiens, UniProt Q01543 1-452)
T1 sequence: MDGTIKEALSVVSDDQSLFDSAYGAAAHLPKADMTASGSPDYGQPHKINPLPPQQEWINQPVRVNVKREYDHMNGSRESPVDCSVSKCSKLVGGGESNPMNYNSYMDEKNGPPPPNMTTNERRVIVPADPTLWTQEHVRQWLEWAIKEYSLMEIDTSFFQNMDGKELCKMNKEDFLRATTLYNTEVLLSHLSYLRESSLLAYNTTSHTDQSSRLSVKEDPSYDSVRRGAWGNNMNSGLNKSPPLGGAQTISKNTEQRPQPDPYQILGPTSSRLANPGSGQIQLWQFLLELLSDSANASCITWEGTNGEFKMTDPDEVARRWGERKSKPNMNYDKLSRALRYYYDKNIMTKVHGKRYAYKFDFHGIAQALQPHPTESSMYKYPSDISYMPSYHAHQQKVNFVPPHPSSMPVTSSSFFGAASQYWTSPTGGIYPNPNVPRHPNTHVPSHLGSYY
In short: (§1)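 Human transcription factors were made in yeast as GST fusions, captured on glutathione beads and barcoded with DNA. With a tag-only sample included, the pool was incubated with 200 nmole of a random double-stranded 16-mer DNA library in Tris/NaCl/DTT/glycerol buffer at room temperature for 30 min, then crosslinked with 0.1% formaldehyde after washing, ligated by proximity, amplified and sequenced. For binding signal, each hexamer's read frequency for a factor is divided by its frequency for the tag-only sample.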

[2] = biological target: T2, ELK1 (Homo sapiens, UniProt P19419 1-428)
T2 sequence: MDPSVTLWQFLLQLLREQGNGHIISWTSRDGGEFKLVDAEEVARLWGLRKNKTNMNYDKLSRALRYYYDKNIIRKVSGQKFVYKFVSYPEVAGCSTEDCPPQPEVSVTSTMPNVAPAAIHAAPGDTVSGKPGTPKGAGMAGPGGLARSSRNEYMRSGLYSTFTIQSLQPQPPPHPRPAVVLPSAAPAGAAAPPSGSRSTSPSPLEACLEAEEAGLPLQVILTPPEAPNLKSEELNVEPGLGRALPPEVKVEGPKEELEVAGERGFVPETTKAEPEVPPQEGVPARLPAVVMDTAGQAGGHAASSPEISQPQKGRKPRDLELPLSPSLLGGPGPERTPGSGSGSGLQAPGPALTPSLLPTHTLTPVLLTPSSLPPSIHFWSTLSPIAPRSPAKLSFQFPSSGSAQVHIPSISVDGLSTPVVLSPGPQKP
In short: as §1

[3] = biological target: T3, GABPA (Homo sapiens, UniProt Q06546 1-454)
T3 sequence: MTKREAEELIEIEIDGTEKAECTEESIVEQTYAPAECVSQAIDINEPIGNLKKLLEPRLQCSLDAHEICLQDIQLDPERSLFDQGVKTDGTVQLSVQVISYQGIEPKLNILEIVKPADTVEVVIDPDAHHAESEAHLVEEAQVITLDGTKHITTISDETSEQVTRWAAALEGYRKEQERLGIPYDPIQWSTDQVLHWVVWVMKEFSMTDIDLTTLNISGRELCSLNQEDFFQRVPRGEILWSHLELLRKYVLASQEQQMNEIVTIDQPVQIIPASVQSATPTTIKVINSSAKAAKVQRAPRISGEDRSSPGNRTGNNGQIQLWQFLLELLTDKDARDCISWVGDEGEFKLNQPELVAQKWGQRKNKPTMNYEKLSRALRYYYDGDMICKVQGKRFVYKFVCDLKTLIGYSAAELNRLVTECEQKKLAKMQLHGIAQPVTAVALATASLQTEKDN
In short: as §1

[4] = biological target: T4, ERG (Homo sapiens, UniProt P11308 1-479)
T4 sequence: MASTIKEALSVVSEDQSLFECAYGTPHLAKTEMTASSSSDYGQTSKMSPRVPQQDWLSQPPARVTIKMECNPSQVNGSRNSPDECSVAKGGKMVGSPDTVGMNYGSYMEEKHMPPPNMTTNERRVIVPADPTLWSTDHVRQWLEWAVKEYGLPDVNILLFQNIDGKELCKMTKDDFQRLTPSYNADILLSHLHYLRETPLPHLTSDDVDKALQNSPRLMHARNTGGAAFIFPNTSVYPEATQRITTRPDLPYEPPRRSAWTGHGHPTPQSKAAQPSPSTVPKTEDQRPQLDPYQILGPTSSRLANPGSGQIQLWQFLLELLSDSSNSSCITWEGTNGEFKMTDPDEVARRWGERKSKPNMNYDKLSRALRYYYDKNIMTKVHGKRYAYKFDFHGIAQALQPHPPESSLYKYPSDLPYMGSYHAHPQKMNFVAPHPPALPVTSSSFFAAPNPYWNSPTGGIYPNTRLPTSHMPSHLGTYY
In short: as §1

[5] = biological target: ELF1 (Homo sapiens, UniProt P32519 1-619)
Chain of ELF1 (P32519 whole entry): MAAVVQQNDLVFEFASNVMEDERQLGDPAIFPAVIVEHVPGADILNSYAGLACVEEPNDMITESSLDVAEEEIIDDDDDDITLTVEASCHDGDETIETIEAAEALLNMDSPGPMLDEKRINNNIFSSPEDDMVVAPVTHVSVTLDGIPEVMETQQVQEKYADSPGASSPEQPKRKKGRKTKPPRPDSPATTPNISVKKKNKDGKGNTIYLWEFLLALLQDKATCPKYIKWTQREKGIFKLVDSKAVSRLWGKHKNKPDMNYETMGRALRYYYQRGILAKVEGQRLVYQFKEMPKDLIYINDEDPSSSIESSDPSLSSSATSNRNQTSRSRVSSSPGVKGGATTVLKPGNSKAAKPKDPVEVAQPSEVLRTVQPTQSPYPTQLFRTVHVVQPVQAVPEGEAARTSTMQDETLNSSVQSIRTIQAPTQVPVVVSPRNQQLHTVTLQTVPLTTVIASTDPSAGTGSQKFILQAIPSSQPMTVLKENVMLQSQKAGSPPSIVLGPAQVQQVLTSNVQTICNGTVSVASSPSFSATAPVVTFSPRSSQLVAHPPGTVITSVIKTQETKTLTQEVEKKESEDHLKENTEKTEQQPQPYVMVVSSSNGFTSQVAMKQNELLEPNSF
In short: as §1

[6] = biological target: T5, EHF (Homo sapiens, UniProt Q9NZC4 1-300)
T5 sequence: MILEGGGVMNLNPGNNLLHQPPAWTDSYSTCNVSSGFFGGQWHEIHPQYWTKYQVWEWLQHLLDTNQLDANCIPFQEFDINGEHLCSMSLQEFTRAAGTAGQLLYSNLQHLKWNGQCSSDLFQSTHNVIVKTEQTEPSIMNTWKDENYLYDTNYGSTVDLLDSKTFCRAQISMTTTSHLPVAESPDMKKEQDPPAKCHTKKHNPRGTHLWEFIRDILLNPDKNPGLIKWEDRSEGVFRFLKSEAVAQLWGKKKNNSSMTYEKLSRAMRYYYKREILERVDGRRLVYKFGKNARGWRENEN
In short: as §1

[7] = biological target: T6, SPIC (Homo sapiens, UniProt Q8N5J4 1-248)
T6 sequence: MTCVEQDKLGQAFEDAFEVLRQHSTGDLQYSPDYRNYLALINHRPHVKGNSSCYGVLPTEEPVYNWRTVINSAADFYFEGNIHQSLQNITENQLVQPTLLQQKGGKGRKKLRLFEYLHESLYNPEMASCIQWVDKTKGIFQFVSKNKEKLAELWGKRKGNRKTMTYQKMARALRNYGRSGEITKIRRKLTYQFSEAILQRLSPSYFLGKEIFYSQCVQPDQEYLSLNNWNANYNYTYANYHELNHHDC
In short: as §1

[8] = biological target: ELF4 (Homo sapiens, UniProt Q99607 1-663)
Chain of ELF4 (Q99607 whole entry): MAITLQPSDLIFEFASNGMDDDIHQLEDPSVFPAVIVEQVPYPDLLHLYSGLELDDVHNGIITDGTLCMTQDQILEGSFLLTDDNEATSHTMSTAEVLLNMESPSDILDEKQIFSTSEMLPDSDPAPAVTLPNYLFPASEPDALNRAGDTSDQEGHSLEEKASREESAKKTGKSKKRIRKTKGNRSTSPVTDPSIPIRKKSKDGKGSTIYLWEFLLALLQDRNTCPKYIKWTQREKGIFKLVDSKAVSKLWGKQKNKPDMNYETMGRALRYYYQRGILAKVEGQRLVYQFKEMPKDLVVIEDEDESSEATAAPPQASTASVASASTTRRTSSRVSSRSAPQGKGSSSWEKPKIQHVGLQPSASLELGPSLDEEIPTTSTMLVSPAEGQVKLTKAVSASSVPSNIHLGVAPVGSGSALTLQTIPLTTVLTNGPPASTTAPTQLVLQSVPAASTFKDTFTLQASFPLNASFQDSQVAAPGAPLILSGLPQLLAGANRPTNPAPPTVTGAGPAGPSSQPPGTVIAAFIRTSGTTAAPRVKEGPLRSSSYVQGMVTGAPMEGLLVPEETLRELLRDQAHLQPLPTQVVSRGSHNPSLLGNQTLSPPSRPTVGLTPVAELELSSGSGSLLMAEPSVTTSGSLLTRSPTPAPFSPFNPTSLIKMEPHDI
In short: as §1

[9] = biological target: T7, ELK4 (Homo sapiens, UniProt P28324-2 1-405)
T7 sequence: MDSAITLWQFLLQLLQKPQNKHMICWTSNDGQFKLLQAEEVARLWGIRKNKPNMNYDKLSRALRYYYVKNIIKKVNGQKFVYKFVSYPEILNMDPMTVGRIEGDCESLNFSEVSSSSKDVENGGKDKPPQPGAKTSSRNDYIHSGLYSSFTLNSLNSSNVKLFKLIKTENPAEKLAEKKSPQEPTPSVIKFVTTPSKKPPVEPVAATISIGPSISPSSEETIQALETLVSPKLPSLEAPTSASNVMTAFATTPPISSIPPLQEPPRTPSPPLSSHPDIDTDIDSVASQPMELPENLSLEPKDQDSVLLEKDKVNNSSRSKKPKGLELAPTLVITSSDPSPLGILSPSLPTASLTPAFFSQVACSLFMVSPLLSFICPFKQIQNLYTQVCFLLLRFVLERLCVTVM
In short: as §1

[10] = biological target: ETV1 (Homo sapiens, UniProt P50549 1-477)
Chain of ETV1 (P50549 whole entry): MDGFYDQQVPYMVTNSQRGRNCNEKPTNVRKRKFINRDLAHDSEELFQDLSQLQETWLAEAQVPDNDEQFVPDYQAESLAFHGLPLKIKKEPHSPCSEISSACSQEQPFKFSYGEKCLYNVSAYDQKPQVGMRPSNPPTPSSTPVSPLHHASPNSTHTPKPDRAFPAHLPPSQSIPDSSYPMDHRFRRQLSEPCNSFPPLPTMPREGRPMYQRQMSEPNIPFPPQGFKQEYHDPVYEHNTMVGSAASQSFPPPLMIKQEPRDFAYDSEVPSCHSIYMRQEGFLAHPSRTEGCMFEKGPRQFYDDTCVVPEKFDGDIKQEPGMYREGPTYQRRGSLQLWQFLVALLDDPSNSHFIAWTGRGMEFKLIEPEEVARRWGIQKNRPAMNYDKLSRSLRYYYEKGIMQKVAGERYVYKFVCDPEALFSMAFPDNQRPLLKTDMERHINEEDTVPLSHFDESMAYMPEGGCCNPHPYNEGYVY
In short: as §1

[11] = biological target: ETV6 (Homo sapiens, UniProt P41212 1-452)
Chain of ETV6 (P41212 whole entry): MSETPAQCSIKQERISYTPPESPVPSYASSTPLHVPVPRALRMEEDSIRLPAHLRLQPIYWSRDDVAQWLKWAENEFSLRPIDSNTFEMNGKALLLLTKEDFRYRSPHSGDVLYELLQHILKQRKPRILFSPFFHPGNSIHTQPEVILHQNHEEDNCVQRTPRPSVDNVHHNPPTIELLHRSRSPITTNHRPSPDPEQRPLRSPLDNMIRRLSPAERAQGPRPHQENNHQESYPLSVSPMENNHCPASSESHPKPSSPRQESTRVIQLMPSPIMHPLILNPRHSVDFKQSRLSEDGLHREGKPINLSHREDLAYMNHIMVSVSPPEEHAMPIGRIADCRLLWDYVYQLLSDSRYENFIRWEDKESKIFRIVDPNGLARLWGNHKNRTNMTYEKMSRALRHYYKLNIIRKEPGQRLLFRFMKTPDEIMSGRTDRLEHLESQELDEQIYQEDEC
In short: as §1

[12] = biological target: SPIB (Homo sapiens, UniProt Q01892 1-262)
Chain of SPIB (Q01892 whole entry): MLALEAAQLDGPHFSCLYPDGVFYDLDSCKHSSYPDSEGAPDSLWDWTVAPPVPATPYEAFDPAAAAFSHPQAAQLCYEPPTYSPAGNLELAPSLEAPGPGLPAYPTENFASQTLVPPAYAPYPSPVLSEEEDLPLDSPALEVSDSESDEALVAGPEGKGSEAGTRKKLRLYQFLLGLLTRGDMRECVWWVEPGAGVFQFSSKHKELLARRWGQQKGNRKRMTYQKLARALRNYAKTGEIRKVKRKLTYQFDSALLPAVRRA
In short: as §1

[13] = biological target: T8, ELK3 (Homo sapiens, UniProt P41970 1-407)
T8 sequence: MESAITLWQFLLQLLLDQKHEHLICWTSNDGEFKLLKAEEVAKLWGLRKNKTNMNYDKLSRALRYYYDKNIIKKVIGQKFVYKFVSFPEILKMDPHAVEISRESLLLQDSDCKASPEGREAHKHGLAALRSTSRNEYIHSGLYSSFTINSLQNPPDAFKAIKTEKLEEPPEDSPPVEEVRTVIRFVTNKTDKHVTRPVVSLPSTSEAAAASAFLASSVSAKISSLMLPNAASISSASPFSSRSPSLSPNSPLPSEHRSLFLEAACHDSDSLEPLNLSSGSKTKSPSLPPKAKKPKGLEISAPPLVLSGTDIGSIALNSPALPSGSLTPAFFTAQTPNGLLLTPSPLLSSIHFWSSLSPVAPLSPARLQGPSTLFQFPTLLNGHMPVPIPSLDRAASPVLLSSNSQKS
In short: as §1

[14] = biological target: T9, ETV2 (Homo sapiens, UniProt O00321 1-342)
T9 sequence: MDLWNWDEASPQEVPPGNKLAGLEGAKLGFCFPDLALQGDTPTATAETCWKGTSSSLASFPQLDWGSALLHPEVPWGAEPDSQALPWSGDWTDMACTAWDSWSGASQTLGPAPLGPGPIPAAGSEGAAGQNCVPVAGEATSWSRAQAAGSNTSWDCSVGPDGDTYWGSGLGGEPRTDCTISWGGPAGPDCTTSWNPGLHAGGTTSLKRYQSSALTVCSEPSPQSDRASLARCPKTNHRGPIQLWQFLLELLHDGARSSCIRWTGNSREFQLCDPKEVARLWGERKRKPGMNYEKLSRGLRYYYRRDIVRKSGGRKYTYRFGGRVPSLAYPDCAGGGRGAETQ
In short: as §1

[15] = biological target: T10, ERF (Homo sapiens, UniProt P50548 1-548)
T10 sequence: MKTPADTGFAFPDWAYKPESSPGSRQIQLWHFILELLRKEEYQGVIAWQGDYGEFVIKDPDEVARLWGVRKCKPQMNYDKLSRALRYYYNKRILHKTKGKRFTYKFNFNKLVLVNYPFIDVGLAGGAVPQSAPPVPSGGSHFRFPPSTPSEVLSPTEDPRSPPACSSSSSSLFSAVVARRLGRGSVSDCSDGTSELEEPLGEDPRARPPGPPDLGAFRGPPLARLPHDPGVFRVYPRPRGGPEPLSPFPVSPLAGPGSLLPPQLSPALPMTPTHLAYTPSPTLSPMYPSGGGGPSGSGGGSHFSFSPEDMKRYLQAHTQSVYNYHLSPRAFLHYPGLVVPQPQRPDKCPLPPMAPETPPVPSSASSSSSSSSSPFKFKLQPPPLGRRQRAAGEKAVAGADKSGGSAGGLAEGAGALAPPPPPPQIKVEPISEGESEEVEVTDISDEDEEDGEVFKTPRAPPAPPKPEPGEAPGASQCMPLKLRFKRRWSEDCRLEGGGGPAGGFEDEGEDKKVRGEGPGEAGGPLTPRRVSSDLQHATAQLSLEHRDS
In short: as §1

[16] = biological target: T11, ETV7 (Homo sapiens, UniProt Q9Y603 1-341)
T11 sequence: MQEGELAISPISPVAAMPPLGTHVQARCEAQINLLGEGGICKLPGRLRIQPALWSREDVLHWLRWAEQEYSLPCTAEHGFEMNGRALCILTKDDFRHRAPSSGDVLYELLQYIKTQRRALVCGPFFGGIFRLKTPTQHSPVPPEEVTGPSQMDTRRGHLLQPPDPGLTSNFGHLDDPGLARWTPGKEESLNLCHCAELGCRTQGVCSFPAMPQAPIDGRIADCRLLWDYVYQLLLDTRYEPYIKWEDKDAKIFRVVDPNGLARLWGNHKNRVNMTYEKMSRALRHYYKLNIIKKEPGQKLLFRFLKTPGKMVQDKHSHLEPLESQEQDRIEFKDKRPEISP
In short: as §1

[17] = biological target: T12, ETV3 (Homo sapiens, UniProt P41162-2 1-143)
T12 sequence: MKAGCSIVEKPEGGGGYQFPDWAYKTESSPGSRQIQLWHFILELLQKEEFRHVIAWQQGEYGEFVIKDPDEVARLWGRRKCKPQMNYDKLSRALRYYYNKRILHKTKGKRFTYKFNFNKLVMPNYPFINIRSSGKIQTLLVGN
In short: as §1

| Sequence | binding signal [1] | binding signal [2] | binding signal [3] | binding signal [4] | binding signal [5] | binding signal [6] | binding signal [7] | binding signal [8] | binding signal [9] | binding signal [10] | binding signal [11] | binding signal [12] | binding signal [13] | binding signal [14] | binding signal [15] | binding signal [16] | binding signal [17] |
| --- | --- | --- | --- | --- | --- | --- | --- | --- | --- | --- | --- | --- | --- | --- | --- | --- | --- |
| CGCAAC | 1.04 fold enrichment (6-mer frequency, TF over GST control) | 1.08 fold enrichment (6-mer frequency, TF over GST control) | 1.08 fold enrichment (6-mer frequency, TF over GST control) | 1.03 fold enrichment (6-mer frequency, TF over GST control) | 1.12 fold enrichment (6-mer frequency, TF over GST control) | 1.01 fold enrichment (6-mer frequency, TF over GST control) | 1.08 fold enrichment (6-mer frequency, TF over GST control) | 1.06 fold enrichment (6-mer frequency, TF over GST control) | 1 fold enrichment (6-mer frequency, TF over GST control) | 1.03 fold enrichment (6-mer frequency, TF over GST control) | 1.07 fold enrichment (6-mer frequency, TF over GST control) | – | – | – | – | – | – |
| ACCACG | 1.14 fold enrichment (6-mer frequency, TF over GST control) | 1.16 fold enrichment (6-mer frequency, TF over GST control) | 1.09 fold enrichment (6-mer frequency, TF over GST control) | 1.06 fold enrichment (6-mer frequency, TF over GST control) | 1.18 fold enrichment (6-mer frequency, TF over GST control) | 1.04 fold enrichment (6-mer frequency, TF over GST control) | 1.08 fold enrichment (6-mer frequency, TF over GST control) | 1.05 fold enrichment (6-mer frequency, TF over GST control) | 1.11 fold enrichment (6-mer frequency, TF over GST control) | 1.05 fold enrichment (6-mer frequency, TF over GST control) | 1.02 fold enrichment (6-mer frequency, TF over GST control) | 1.04 fold enrichment (6-mer frequency, TF over GST control) | 1.08 fold enrichment (6-mer frequency, TF over GST control) | 1.09 fold enrichment (6-mer frequency, TF over GST control) | 1.03 fold enrichment (6-mer frequency, TF over GST control) | 1.04 fold enrichment (6-mer frequency, TF over GST control) | 1.04 fold enrichment (6-mer frequency, TF over GST control) |
